# Integrin act MD: activators of alpha7 integrin expression for muscular dystrophy; alpha7betagal myoblasts, beta-gal FDG fluorescence, 48 h; Potency, µM (top dose mostly 38.3 µM), without a hit: at the top dose activation, usual class: activators; hit rate 0.064% among 350,000; AID 624291;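 further: 100% = response of the positive control SU9516; nearly all actives have a fitted effect of over 60% in size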
#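 alpha7betagal+/- myoblasts (passage 13, 250/well) treated 48 h at 37C with compounds at 1:260 dilution of DMSO stock. Lysed, then beta-galactosidase activity read as FDG fluorescence (ex 480/em 540) after 30 min, with pre-read for autofluorescence.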
# Mito fusion yeast: mitochondrial division inhibition or fusion activation. S. cerevisiae fusion-defective mutant growth rescue, CellTiterGlo 48 h. Potency, µM (doses to about 46.1 µM), without a hit: at the top dose growth rescue (activation), usual class: activators. hit rate 0.23% among 320,000; further: % of control where 0% means no effect; nearly all actives have a fitted effect of over 45% in size
#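 Yeast fusion mutant, YPEG (non-fermentable carbon), compound, 48 h at 37C non-permissive; CellTiterGlo added, 10 min RT, luminescence read. Rescued growth = division inhibition.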
# RORg inh: ROR gamma (mouse) transcription inhibition. hit rate 5.4% among 310,000. P51450. Potency, µM (doses to about 53.6 µM), without a hit: at the highest dose activity change, negative = inhibition, most hits filed as inhibitors. Drosophila S2 Gal4-RORgamma UAS-luciferase reporter, 20 h. AID 2551; further: on the % scale 0 is the no-effect control and ±100 the full control effect; nearly all actives have a fitted effect of over 60% in size
# Target sequence (P51450 whole entry, looked up, the tested form may be a part): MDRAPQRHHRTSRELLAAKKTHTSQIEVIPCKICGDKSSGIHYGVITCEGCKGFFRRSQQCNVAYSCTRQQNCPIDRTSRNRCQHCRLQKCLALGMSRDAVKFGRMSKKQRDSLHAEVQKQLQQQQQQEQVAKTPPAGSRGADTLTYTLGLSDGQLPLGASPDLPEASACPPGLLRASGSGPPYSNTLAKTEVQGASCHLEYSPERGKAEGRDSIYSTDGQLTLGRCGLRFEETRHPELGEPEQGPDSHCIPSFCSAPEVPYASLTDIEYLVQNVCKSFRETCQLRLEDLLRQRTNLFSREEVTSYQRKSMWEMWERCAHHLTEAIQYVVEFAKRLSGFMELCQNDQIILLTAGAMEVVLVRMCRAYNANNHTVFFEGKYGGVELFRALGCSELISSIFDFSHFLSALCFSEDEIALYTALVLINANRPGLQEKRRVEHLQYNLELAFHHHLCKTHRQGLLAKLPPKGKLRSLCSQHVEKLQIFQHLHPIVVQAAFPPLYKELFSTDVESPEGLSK
#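 Luciferase reporter read in Schneider cells carrying Gal4-RORγ (mouse) and UAS-Photinus luciferase; cells given compound 1 h before 700 uM copper sulfate induction, then incubated 20 h at ambient temperature.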
# uPA surface inh: blocks generation of uPA at the cell surface | AID 540303 | hit rate 0.31% among 330,000 | cell surface uPA generation assay, qHTS | Potency, µM (highest dose often 38.3 µM), inactives show at the top dose activity change, negative = inhibition, hits mostly inhibitors; active means well fitted inhibition curve with a large enough effect; inconclusive means small, poorly fitted or top-dose-only effect; inactive means no such curve, though single readings can be large or run the other way; tested in mouse RAW 264.7 cells; further: on the % scale 0 is the no-effect control and ±100 the full control effect; nearly all actives have a fitted effect of over 55% in size
# VP16 counter: counter-screen for ROR gamma inhibitors: Gal4-VP16 reporter; hit rate 3.5% among 310,000; Potency, µM (doses to about 53.6 µM), for the others: top-dose activity, negative = inhibition, hits mostly inhibitors; Drosophila S2 Gal4-VP16 UAS-luciferase, luminescence, 20 h;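 further: Gal4-VP16 expression switched on by copper sulfate through the metallothionein promoter; on the % scale 0 is the no-effect control and ±100 the full control effect; nearly all actives have a fitted effect of over 50% in size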
# BCR signal inh: blocks chronic active B-cell receptor signaling; ABC-DLBCL IkBa-CBG/CBR reporter, luminescence ratio, 4 h; Potency, µM (top dose mostly 46.1 µM), without a hit: at the highest dose activity change, negative = inhibition, actives largely listed as inhibitors; hit rate 0.05% among 340,000; AID 493014; active means well fitted inhibition curve with a large enough effect in the signal ratio, with a control signal flat, not every such curve was filed as active; inconclusive means small, poorly fitted or top-dose-only effect, or effect the other way, or a change in a side signal; the % refers to the signal ratio;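 further: plate controls were basal doxycycline-induced cells for no effect and cells given 10 µM MG132 for full effect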
#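 Concentration-response series (up to 46 uM) were applied to TMD8 dual-reporter cells for 4 h at 37C with doxycycline. Green/red ratio, after filter-overlap correction, defined %Activity; red signal alone was normalised to basal cells and zero luminescence.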
# * = called active by the depositor; u = inconclusive; x = no result given; [ ] = remark or other dose. A selection: hits, their analogues and other compounds. The true share with any hit is near 5.5%. Unless noted, the call rests on the fitted dose curve; in most records, active means well fitted curve in the direction sought with a large enough effect; inconclusive means small, poorly fitted or top-dose-only effect, or another doubt; inactive means no such curve, though single readings can be large; an effect the other way counts as inactive or inconclusive. Potency means the concentration at half of the fitted maximal effect.
SMILES,Integrin act MD,Mito fusion yeast,RORg inh,uPA surface inh,VP16 counter,BCR signal inh
Cc1cccc([C@H]2[C@@H]3C=CC(C)C[C@@H]3C(=O)N2Cc2ccccc2)c1 (stereo not given in full),x,x,11%,x,-15%,x
CCC(C)C(N)C(=O)NC(CC(N)=O)C(=O)NC(CC(C)C)C(=O)NC(CCCCN)C(=O)NC(C)C(=O)NC(CC(C)C)C(=O)NC(C)C(=O)NC(C)C(=O)NC(CC(C)C)C(=O)NC(C)C(=O)NC(CCCCN)C(=O)NC(CCCCN)C(=O)NC(C(=O)NC(CC(C)C)C(N)=O)C(C)CC (stereo not given),x,x,u,x,18µM*,x
C=CCNC(=O)/C(C#N)=C/c1c(C)nn(-c2ccccc2)c1Cl,0%,2%,u,-1%,13µM*,u
Cc1cccc(Cl)c1NC(=S)NCCc1ccccn1,-28%,-5%,u,3%,u,10%
Cc1ccccc1Oc1cc(-n2ncc(Cl)c(Cl)c2=O)ncn1,-62%,-23%,1.1µM*,2.2µM*,3.2µM*,u
Cn1cccc1/C=C1\Cc2ccccc2C1=O,-13%,1%,1%,-15%,-6%,1%
COc1ccccc1CNc1cc(-c2c(C)noc2C)ncn1,x,x,11%,x,10%,x
COC(=O)c1cc(NC(=O)c2ccc3c(c2)N(Cc2cccc(Cl)c2)C(=O)c2ccccc2S3=O)cc(C(=O)OC)c1 (stereo not given),x,x,x,x,x,-6%
COc1ccc2[nH]cc(CCNC(=S)NC3CCCC3)c2c1,-12%,5%,10µM*,1%,u,6%
COc1cc2c(cc1OC)C1O[C@](CCCCN3C(=O)c4ccccc4C3=O)(C2)Oc2c1c(=O)oc1ccc(F)cc21,x,1%[9.22 µM],-7%[10 µM],x,0%[10 µM],28%[9.22 µM]
CC(C)c1ccc(NC(=S)NCc2cccs2)cc1,16%,10%,16µM*,x,u,19%
Cc1nc(Cl)c(C(=O)NC(=O)NCc2ccccc2)c(C)c1Cl,-2%,14%,27%,-7%,2%,2%
CCOC(=O)C1(CCOc2ccccc2)CCN(Cc2ccncc2)CC1,1%,0%,19%,1%,2%,-12%
CN(CC1COc2ccccc2O1)C(=S)Nc1ccccc1 (stereo not given),0%,x,x,1%,x,x
Cc1ccc(NC(=O)C2CCN(C(=O)c3ccccc3C)CC2)nc1,0%,-8%,x,-1%,x,7%
c1coc(CNc2nc3nonc3nc2NCc2ccco2)c1,-38%,-5%,0%,1%,13µM*,u
COc1ccc(-c2cc(C(=O)NNC3=NCCC3)c3c(C)nn(-c4ccccc4)c3n2)cc1,6%,-15%,0.32µM*,0%,u,2%
Cc1cc(C)c(C#N)c(SCC(=O)c2cccs2)n1,15%,11%,38%,-8%,-5%,u
Cc1ccc(SCC(=O)NNC(=O)c2ccccc2)c(C)c1,0%,-11%,-12%,3%,-5%,-7%
CCCOc1ccc(-c2c(C(=O)N/N=C/c3ccc(C)cc3)nnn2-c2nonc2N)cc1,-24%,0%,u,-2%,-13%,u
NC(Cc1ccc(O)c(O)c1)C(=O)O (stereo not given),x,x,-37%,x,-11%,x
COc1ccc(/C=N/Nc2cc(C)nc(NS(=O)(=O)c3ccc(C)cc3)n2)cc1,34%,-4%,-29%,5%,-7%,u
Cc1ccc(Nc2c([N+](=O)[O-])c(=O)n(C)c3ccccc23)cc1,1%,12%,-17%,-5%,-1%,u
C[C@@H]1C[C@H](OC(=O)c2ccccc2O)CC(C)(C)C1,x,x,14%[16.9 µM],x,7%[17 µM],x
Cc1cccc(C(=O)NC(=S)Nc2ccc(Cc3ccncc3)cc2)c1,-25%,15%,16µM*,-7%,u,u
SMILES,Integrin act MD,Mito fusion yeast,RORg inh,uPA surface inh,VP16 counter,BCR signal inh
O=C(c1cccc(F)c1)N1CCN(C(=O)C(c2ccccc2)c2ccccc2)CC1,u,3%,-5%,6%,-1%,11%
Cc1ccc(CNC(=O)C2CCN(S(=O)(=O)c3ccc(Br)s3)CC2)cc1,3%,-6%,10%,2%,-16%,-6%
CC(=O)c1ccc(NC(=S)NNC(=O)NC2CCCCC2)cc1,9%,-1%,u,-4%,u,u
O=C(c1ccco1)N1CCC2(CCCN(c3cccc(-c4ccccc4)c3)C2)CC1,x,x,29%,x,-3%,x
O=C(Nc1ccc2c(c1)CCCN2C(=O)c1ccccc1)c1ccccc1,-4%,-18%,u,-1%,14%,10%
COc1ccc(Br)cc1C1CC(=O)N2CN(C)CSC2=C1C#N (stereo not given),6%,6%,16µM*,-6%,-2%,-10%
COC(=O)C1=C(N)c2ccccc2C1(C#N)c1ccccc1 (stereo not given),14%,8%,11%,7%,16µM*,-1%
CCNC(=O)Nc1nc2ccccc2s1,u,-2%,8%,1%,-1%,u
COC(=O)c1cccc(NC(=O)c2onc3c2CCCC3)c1,16%,4%,7.1µM*,-2%,u,u
CN(C)C(CNC(=O)CCc1nc2cc(Cl)ccc2n(Cc2ccccc2)c1=O)c1ccccc1 (stereo not given),-30%,-2%,x,-3%,x,u
O=C(CO/N=C/c1ccc(Cl)cc1Cl)NNC(=O)c1ccc(Cl)cc1Cl,-14%,2%,0.089µM*,1%,u,u
COc1ccccc1CC(=O)Nc1cc2oc3ccccc3c2cc1OC,9%,6%,-3%,-6%,-20%,14%
COc1ccccc1NC(=S)NCC1CCCCC1,u,-6%,4.5µM*,10%,13µM*,-2%
CN1CCN(c2ccc(NC(=O)N3CCc4ccccc43)cc2)CC1,18%,-10%,10µM*,-17%,8.9µM*,-1%
CCOc1ccc(C(=O)NNC2CC(=O)N(Cc3ccc(Cl)cc3)C2=O)cc1OC (stereo not given),8%,-6%,3.2µM*,2%,1.3µM*,-1%
Cc1ccc2oc(-c3ccc(C)c(NC(=S)NC(=O)c4cccs4)c3)nc2c1,u,1%,7.1µM*,u,7.1µM*,-2%
CCOC(=O)C(CC)/C(C)=N/NC(=O)c1ccc([N+](=O)[O-])cc1 (stereo not given),-3%,-1%,13µM*,9%,u,0%
Cc1ccccc1C(=O)O/N=C(\c1ccccc1)c1ccccn1,20%,u,u,3%,u,-18%
COc1cc2c(cc1OC)-c1cc(=Nc3c(C)cc(C)cc3C)n(C)c(=O)n1CC2,x,18µM*,-3%,x,-10%,x
O=C(ONC1=NCCCCC1)c1ccc([N+](=O)[O-])cc1,-12%,-4%,10µM*,-3%,-13%,u
CC12COC3(C(=O)Nc4ccccc4F)CC1CCC32C (stereo not given),9%,4%,10µM*,-4%,-2%[10 µM],4%
COc1ccc(C(=O)NC(=S)Nc2ccc3c4c(cccc24)CC3)cc1OC,-12%,-5%,7.9µM*,3%,u,u

# Compound activity (PubChem BioAssay)
